Screening results: PubChem, several laboratories
TcdB GH inh: TcdB glycohydrolase inhibitors, primary screen, biochemical, single point, plate reader. Toxin B (Clostridioides difficile), P18177. TcdB glycohydrolase enzymatic assay. inhibition, % at 9.99 µM. 350,000 compounds, 0.24% hits. AID 652162, 2013; in the data active = inhibition above about 10%
Anthrax LF inh2: Bacillus anthracis LF protease inhibitors, primary screen, biochemical, multiplex microsphere, MLPCN library | Lethal factor (Bacillus anthracis), P15917 | multiplex microsphere protease cleavage assay | inhibition, % at 10 µM | 360,000 compounds, 0.12% hits; note: plate controls were buffer without enzyme for full effect and enzyme alone for no effect
Target sequence (P15917 whole entry, looked up): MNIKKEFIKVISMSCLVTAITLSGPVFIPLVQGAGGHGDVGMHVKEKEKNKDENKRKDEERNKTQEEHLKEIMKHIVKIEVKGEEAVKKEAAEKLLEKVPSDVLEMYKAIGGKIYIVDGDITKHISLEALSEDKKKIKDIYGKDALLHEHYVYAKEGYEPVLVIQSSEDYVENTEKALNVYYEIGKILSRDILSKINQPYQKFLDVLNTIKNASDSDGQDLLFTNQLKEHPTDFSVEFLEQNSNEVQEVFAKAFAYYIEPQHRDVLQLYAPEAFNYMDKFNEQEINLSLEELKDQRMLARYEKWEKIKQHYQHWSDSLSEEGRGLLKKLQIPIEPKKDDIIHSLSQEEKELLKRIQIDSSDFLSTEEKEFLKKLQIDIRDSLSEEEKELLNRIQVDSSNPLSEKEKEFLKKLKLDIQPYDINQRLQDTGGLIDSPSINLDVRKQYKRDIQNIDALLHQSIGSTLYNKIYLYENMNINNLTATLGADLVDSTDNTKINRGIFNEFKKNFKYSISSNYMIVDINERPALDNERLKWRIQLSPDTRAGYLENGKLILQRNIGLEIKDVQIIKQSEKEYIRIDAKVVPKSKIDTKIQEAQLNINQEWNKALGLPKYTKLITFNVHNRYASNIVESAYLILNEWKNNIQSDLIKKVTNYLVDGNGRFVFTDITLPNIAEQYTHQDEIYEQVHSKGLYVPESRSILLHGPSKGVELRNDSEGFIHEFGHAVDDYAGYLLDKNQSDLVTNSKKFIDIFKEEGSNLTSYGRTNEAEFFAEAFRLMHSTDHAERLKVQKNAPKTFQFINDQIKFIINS
Bead autofluor: counter-screen for toxin protease inhibitors: compound fluorescence. compound autofluorescence counterscreen, microsphere flow cytometry; stronger effect = higher value. fluorescence intensity (no concentration beside the values). 360,000 compounds, 3.1% hits. AID 624483; in the data active = fluorescence intensity above about 16000; inconclusive = no clear call, values can overlap the other calls
BoNT-F LC inh: BoNT/F light chain protease inhibitors, primary screen, biochemical, flow cytometry, MLPCN library; Multiplex microsphere protease cleavage assay; inhibition, % at 10 µM; 360,000 compounds, 0.22% hits; in the data active = inhibition above about 35%, passing the limit was not always enough; inconclusive = no clear call, values can overlap the other calls; note: plate controls were buffer without enzyme for full effect and enzyme alone for no effect
BoNT A protease: BoNT/A light chain protease inhibitors, primary screen, biochemical, flow cytometry, MLPCN library; 360,000 compounds, 0.17% hits; multiplex microsphere protease substrate cleavage; inhibition, % at 10 µM; note: plate controls were buffer without enzyme for full effect and enzyme alone for no effect
Active calls of the source: *; ? = inconclusive; . = no result given. The entries come from a sample that favours hits as a whole. Cut-off read from the data, not from the text of the source, unless noted: active = inhibition above about 30%; inconclusive = no clear call, values can overlap the other calls; inactive = below that.

SMILES | TcdB GH inh | Anthrax LF inh2 | Bead autofluor | BoNT-F LC inh | BoNT A protease
CC(=O)Nc1sc2c(c1CN1CCCC1)CCCC2 | 1.7 | -1.7 | 4900 | 1.7 | 0.4
O=C(c1nsc(Cl)c1Cl)N1CCCCC1 | . | -0.6 | 20635* | -0.2 | 0.3
CC(=O)Nc1cccc(-c2nnc(SCC(=O)N3CCCCC3)n2C)c1 | . | -0.2 | 24749* | -3.2 | -1.9
CCCNC(=O)N1CC2(CN(CC3CCOCC3)C2)c2c([nH]c3cc(OC)ccc23)[C@H]1CO | 0.8 | . | . | . | .
COc1ccc(NC(=O)c2noc3c2CCC3)cc1 | . | 8.1 | 6488 | -0.4 | -0.3
O=C(Nc1cccc(-c2nc3ccccc3[nH]2)c1)c1ccco1 | . | -7.7 | 25261* | -7.1 | -4.4
CCNC(=S)N/N=C/c1ccc(OCCOc2ccccc2C)cc1 | . | 4.0 | 23540* | -1.4 | 1.3
COc1ccc(CNC(=O)C[C@@H]2C[C@H]3c4cc(NS(C)(=O)=O)ccc4O[C@H]3[C@H](CO)O2)cc1 | 0.2 | . | . | . | .
Cc1cc(C)n(CCc2nc(-c3ccco3)cs2)n1 | 1.2 | 0.6 | 19796* | 4.9 | 3.3
O=C(Cn1c(C(=O)NCCCN2CCOCC2)cc2sccc21)c1ccccc1 | . | -1.6 | 24194* | -1.9 | -3.1
Cc1ccc(S(=O)(=O)Nc2ccc3c(c2)C(=O)N([C@@H](C)CO)C[C@H](C)[C@H](CN(C)C(=O)Nc2ccc(F)cc2)O3)cc1 | 0.3 | . | . | . | .
O=C(NCc1cccnc1)c1sc2ccccc2c1Cl | 0.2 | -2.5 | 24841* | -7.3 | ?
O=C(COc1ccccc1)N(Cc1ccccc1)c1nc(-c2ccccc2)cs1 | . | -0.7 | 21962* | 1.8 | 0.9
C[C@@H]1CN([C@H](C)CO)C(=O)c2c(c3ccccc3n2C)-c2ccccc2CO[C@@H]1CN(C)C(=O)[C@H](C)c1ccccc1 | -2.3 | . | . | . | .
COc1ccc2c(=O)cc(-c3ccccc3F)oc2c1 | 1.3 | 1.5 | 3780 | 46.1* | 4.9
O=C(CN1CCCCC1)Nc1cccc(Cl)c1 | -0.4 | 0.5 | 4052 | -0.5 | -0.2
O=S1(=O)N=C(Oc2ccccc2)c2ccccc21 | . | -0.5 | 23213* | -0.5 | 0.8
CCn1c(COc2ccccc2C)nnc1SCC(=O)N1CCCCC1 | . | -4.8 | 9214 | -3.1 | -0.1
CCn1c(CNC(=O)c2ccco2)nnc1SCC(=O)Nc1ccc(Br)cc1F | . | -5.3 | 20415* | 7.6 | 4.9
O=C(C[C@H]1C=C[C@@H](NC(=O)CC2CC2)[C@H](CO)O1)NCC(F)(F)F | 0.1 | . | . | . | .
Cc1cccc(NC(=O)/C=C/c2cccs2)n1 | . | -0.8 | 21452* | -3.2 | -1.6
Cc1c(C(=O)N(CC(C)C)c2c(N)n(Cc3ccccc3)c(=O)[nH]c2=O)sc2nc3n(c(=O)c12)CCC3 | -1.6 | 32.3* | ? | 2.5 | 3.7
COc1cc(C(=O)OCC(=O)Nc2ccc(F)cc2F)cc(OC)c1OC | . | -10.2 | 20961* | -4.3 | ?
Nc1c(S(=O)(=O)c2ccccc2)c2nc3ccccc3nc2n1/N=C/c1ccco1 | . | -0.2 | 19798* | -1.0 | ?
c1ccc(Cn2nnc3c(NCCN4CCOCC4)ncnc32)cc1 | -0.8 | 0.8 | 22975* | 0.7 | 0.9
SMILES | TcdB GH inh | Anthrax LF inh2 | Bead autofluor | BoNT-F LC inh | BoNT A protease
CCC(=O)Nc1ccc2c(c1)C(=O)N(C)C[C@H](OC)[C@H](C)CN(C(=O)c1ccccc1F)[C@H](C)CO2 | 0.7 | . | . | . | .
COC1=NS(=O)(=O)c2ccccc21 | -0.6 | 0.3 | 2274 | -0.1 | 0.3
Cc1cc(S(=O)(=O)Nc2cccnc2)c(C)s1 | . | 0.1 | 4703 | -4.6 | -0.6
O=C(NCc1ccccc1)NC(=O)c1ccncc1 | . | -3.0 | 20362* | -0.8 | -1.5
c1ccc(CNc2ncnc3c2oc2ccccc23)nc1 | . | -3.6 | 22122* | -0.9 | ?
CCOc1ccc(C(=O)COc2ccc(NC(C)=O)cc2)cc1 | . | -2.0 | 3073 | 4.6 | -0.2
CCOc1ccc(C(c2c(O)nc(SC)n(C)c2=O)c2c(O)nc(SC)n(C)c2=O)cc1 | . | 0.2 | 22263* | 3.9 | 0.9
Cc1ccc(C(C(=O)NC2CCCCC2)N2CCCC2)cc1 (stereo unspecified) | . | -1.8 | 3664 | 35.5* | 0.3
Cc1ccc(-n2c(N)c(S(=O)(=O)c3ccccc3)c3nc4ccccc4nc32)cc1 | 0.5 | 3.8 | 2631 | 0.9 | 0.8
COc1cccc(-c2nc(NC(C)C)c3ccccc3n2)c1O | . | -5.7 | 24838* | -6.8 | -3.7
COc1ccc(-c2cnc3c(c2)C(=O)N([C@@H](C)CO)C[C@H](C)[C@@H](CN(C)C(=O)C2CCC2)O3)cc1 | -0.7 | . | . | . | .
COc1ccc(C(=O)Nn2c(SCC(=O)NC3CCCCC3)nc3ccccc3c2=O)cc1 | . | -1.2 | 20612* | -2.3 | -1.0
Cn1c(CN2CCOCC2)c(C#N)c2ccccc21 | . | -8.5 | 17523* | 9.7 | 7.7
Cc1ccc2cc(C(c3nnnn3CC3CCCO3)N3CCc4ccccc4C3)c(=O)[nH]c2c1 (stereo unspecified) | . | 1.4 | 22554* | 3.4 | 2.1
Cc1noc(C)c1NC(=O)N(C)C[C@H]1Oc2c(NS(=O)(=O)c3ccccc3)cccc2C(=O)N([C@H](C)CO)C[C@@H]1C | 0.5 | . | . | . | .
COc1cccc(S(=O)(=O)N[C@H]2C=C[C@@H](CC(=O)NCc3ccc(Cl)cc3)O[C@@H]2CO)c1 | -1.3 | . | . | . | .
CCOC(=O)N1CCN(C(=O)Nc2ccc(Cl)cc2)CC1 | . | -1.9 | 4208 | 4.3 | 0.3
O=C(NC1CCCCC1)c1ccc(S(=O)(=O)N2CCCC2)cc1 | . | -1.9 | 16946* | -3.9 | ?
COc1ccc(N(C(=O)c2ccncc2)S(=O)(=O)c2ccc(Cl)cc2)cc1 | . | -6.3 | 5294 | 2.6 | -0.1
CC(=O)Nc1ccc(S(=O)(=O)Oc2ccc(N3C(=O)C4CCCCC4C3=O)cc2)cc1 (stereo unspecified) | 0.5 | -6.2 | 19304* | -1.1 | ?
COc1cccc(NC(=O)N[C@@H]2CC[C@@H](CC(=O)NCc3ccncn3)O[C@@H]2CO)c1 | 0.5 | . | . | . | .
Cc1oc(-c2ccccc2F)nc1CSCC(=O)NC1CC1 | -2.3 | 2.5 | 5447 | -0.6 | 0.5
O=C(C[C@H]1CC[C@H]2[C@@H](COC[C@H](O)CN2Cc2cc(F)ccc2F)O1)N[C@@H]1CCN(Cc2ccccc2)C1 | -0.5 | . | . | . | .
O=C(O)c1ccc(NS(=O)(=O)/C=C/c2ccccc2)cc1O | 0.8 | 0.8 | 21416* | 3.9 | 5.4
O=C(c1ccc([N+](=O)[O-])cc1)N(Cc1ccc(Cl)cc1Cl)N1C(=O)CCCC1=O | . | -5.6 | 22479* | 4.8 | 2.2
CC(=O)Nc1nonc1C(=O)N1CCC(C)CC1 | . | -0.4 | 20925* | 4.2 | 5.3
C[C@@H]1CN([C@@H](C)CO)S(=O)(=O)c2ccc(C#CCC3CCCC3)cc2O[C@H]1CN(C)Cc1cccc(C(=O)O)c1 | 0.5 | . | . | . | .
O=C(CN1C(=O)COc2ccccc21)NCc1ccc(C(=O)O)cc1 | . | 1.3 | 22844* | 2.3 | 0.7
COc1ccc(C#Cc2ccc([C@H]3[C@@H](CO)N4CCCCN(C(=O)c5ccncc5)C[C@H]34)cc2)cc1 | 0.1 | . | . | . | .
CCCCCCc1cc2cc(-c3nnc(-c4ccccc4O)o3)c(=O)oc2cc1O | . | 2.6 | 8438 | 10.9 | 2.6
